HSF-1 act = increases HSF-1 driven luciferase reporter signal | activation, % at 9 µM | 300,000 compounds, 1.7% hits | NIH3T3-HGL HSF-1 luciferase reporter, MG132, 8 h; 100% = twice DMSO control signal;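 active = mean replicate activation of at least 50% with a set share of replicates each reaching 50%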;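 also: 0% = median of the neutral control wells and 100% = twice that signal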
AHR act = activators of human aryl hydrocarbon receptor; 320,000 compounds, 2.5% hits; activation, % at 5 µM; AHR-responsive luciferase reporter cells, luminescence; AID 2796; P35869; in the data active = activation above about 47%;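 also: 0% = vehicle wells and 100% = reference agonist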
HSF1 inh = HSF1 inhibition; NIH3T3-HGL HSE-luciferase, MG132-induced, luminescence 8 h; stronger effect = lower value; activity change, negative = inhibition, % at 7.5 µM (by protocol); 300,000 compounds, 0.77% hits; AID 2098;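 active = more than half of replicate wells show activity change below -50%, luminescence cut by over half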;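 also: luciferase reports HSF-1 transcriptional activity via heat shock element; 0% = median of DMSO wells and -100% = zero luminescence signal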
DAX1 inh = inhibits human nuclear receptor DAX1 | 340,000 compounds, 0.99% hits | HEK293 Gal4-DAX1 luciferase reporter, luminescence | AID 504766 | P51843 | inhibition, % at 6.75 µM;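 active = inhibition above the mean over all tested compounds plus 3 SD, cut at about 4.2% in these data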;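 also: 0% = DAX1-transfected cells with DMSO and 100% = empty-vector control cells with DMSO; inhibition shows as a rise in luminescence from relieved DAX1 repression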
Target sequence (P51843 207-470 limits assumed): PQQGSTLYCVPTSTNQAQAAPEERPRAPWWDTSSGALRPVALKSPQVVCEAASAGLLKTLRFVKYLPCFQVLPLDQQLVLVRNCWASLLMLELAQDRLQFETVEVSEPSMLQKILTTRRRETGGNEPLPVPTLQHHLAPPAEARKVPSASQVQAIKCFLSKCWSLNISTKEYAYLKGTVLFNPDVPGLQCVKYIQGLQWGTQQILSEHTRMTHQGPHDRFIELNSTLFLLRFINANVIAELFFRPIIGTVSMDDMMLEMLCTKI
HSP90 inh = inhibitors of HSP90 luciferase refolding in rabbit reticulocyte lysate; inhibition, % at 5.6 µM; 290,000 compounds, 0.91% hits; AID 1789; luciferase refolding luminescence, 3 h;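 active = inhibition above the screen-wide mean plus 3 SD, computed separately per campaign, cut at about 16% in these data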;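 also: 0% = DMSO wells and 100% = 60 µM geldanamycin wells; inhibitors lower the luminescence because luciferase stays unfolded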
FXN GAA850 act = frataxin GAA850 promoter activation; HEK293 lucGAA850 FXN promoter luciferase reporter, 24 h; percent of 10 µM SAHA response; activation, % at 6 µM; 360,000 compounds, 0.56% hits;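 active = activation above the average of all compounds screened plus 3 SD, cutoff fixed separately per campaign, cut at about 7.5% in these data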;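 also: 0% = DMSO wells and 100% = 10 µM SAHA wells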
Active calls of the source: *; x = not tested or not shown. Sampled rows, rich in hits. Any-hit rate of the full collection: about 5.9%.

SMILES	HSF-1 act	AHR act	HSF1 inh	DAX1 inh	HSP90 inh	FXN GAA850 act
N#C/C(=C\c1cccc(Br)c1)C(=O)N1CCCCC1	22.0	-1.4	-3.7	0.8	16.6*	0.8
O=C(CN1C(=O)NC2(CCCc3ccccc32)C1=O)c1ccccc1F (stereo unspecified)	x	4.2	x	0.9	x	1.9
CCCOc1ccc(C(F)(F)F)cc1NC(=O)CCc1c(C)noc1C	x	-1.0	x	0.0	x	4.7
O=C(Cn1ccc2cc(S(=O)(=O)N3CCCCC3)ccc21)NCc1ccccc1F	11.9	2.0	3.8	0.4	-1.7	0.7
O=[N+]([O-])c1ccc(NN=Cc2ccc3c(c2)OCO3)nc1	x	x	x	7.2*	x	3.5
O=C1c2ccccc2C(=O)N1CC(O)Cn1nnc2ccccc21 (stereo unspecified)	-44.9	-0.1	-31.2	1.7	-0.6	1.9
Cc1ccc(N(CC(=O)N2CCCCC2)S(=O)(=O)c2ccc(C)cc2)cc1	-3.6	-1.6	-2.5	4.6*	-0.8	-0.1
COc1ccc(NC(=O)c2c(C)nn(-c3ccccc3)c2Cl)cc1	14.0	14.7	10.4	5.1*	-2.6	0.5
Nc1c2c(nc3sc4c(c13)CCCC4)CCCCCC2	25.6	49.4*	14.3	0.4	2.0	2.6
COc1cccc(COC(=O)Nc2ccccc2F)c1	73.9*	0.7	44.7	1.1	5.5	1.5
Cc1ccc(NC(=O)c2cc(NC(=O)c3ccco3)ccc2N2CCOCC2)cc1	-72.0	26.5	-64.0*	-0.8	-1.9	-0.7
NC1=NC(c2cn[nH]c2-c2cccc(F)c2)n2c(nc3ccccc32)N1 (stereo unspecified)	-80.1	-1.9	-74.5*	-0.1	-1.2	-1.4
Nc1ccc(-c2nc3ccccc3o2)cc1	24.6	29.8	19.8	2.6	16.8*	-0.1
COc1cccc(C(C(=O)NC2CCCCC2)N(C(=O)CNC(=O)c2ccco2)c2cccnc2)c1 (stereo unspecified)	22.9	2.2	1.7	-0.7	-1.4	0.2
CC1(NC(=O)Cc2ccc(Cl)c(Cl)c2)CCS(=O)(=O)C1 (stereo unspecified)	x	1.9	x	0.4	x	1.2
COc1ccccc1CNC(=O)C(=O)NCC1OCCCN1S(=O)(=O)c1cccs1 (stereo unspecified)	-5.2	-1.2	-5.4	0.2	-5.0	1.4
CCN1CCN(CC(=O)Nc2cccc(C)c2)C(=O)C1=O	-5.6	-2.3	-8.8	0.1	-0.5	-0.8
CC(=O)c1ccc(N2C(=NC(=O)COc3ccccc3)SC3CS(=O)(=O)CC32)cc1 (stereo unspecified)	0.5	5.3	-3.3	5.5*	-0.4	0.1
Cc1ccccc1-c1nc2cc(N)ccc2o1	11.8	4.3	20.7	1.5	6.7	1.6
O=C(Nc1ccc2ccccc2c1)c1cccc([N+](=O)[O-])c1	36.4	67.8*	8.7	-0.7	3.6	0.1
O=C(NCCC1CCCCN1S(=O)(=O)c1ccc(F)cc1)C(=O)Nc1ccccc1F (stereo unspecified)	-74.9	3.1	-67.5*	-0.1	x	1.0
CCCCn1c(N)c(N(CCOC)C(=O)c2ccc(S(=O)(=O)N(CC)c3ccccc3)cc2)c(=O)[nH]c1=O	-9.3	-0.8	-0.4	0.1	x	0.8
CC(=O)C1=C(O)C(=O)N(c2nccs2)C1c1ccc(F)cc1 (stereo unspecified)	5.6	-2.8	6.4	1.3	0.6	0.8
O=C(NCc1ccc2c(c1)OCO2)C1CCCN1S(=O)(=O)c1ccc(Cl)cc1 (stereo unspecified)	-11.9	0.0	1.0	0.3	2.1	-1.7
NC(=O)CCCn1c(C(=O)c2ccc(Cl)cc2)c2ccc(C(F)(F)F)cc2[n+]1[O-]	13.0	60.7*	4.4	0.0	x	2.4
SMILES	HSF-1 act	AHR act	HSF1 inh	DAX1 inh	HSP90 inh	FXN GAA850 act
COc1ccc(S(=O)(=O)N2CCOC2CNC(=O)C(=O)NCc2ccc(F)cc2)cc1OC (stereo unspecified)	-7.4	1.9	-3.1	0.1	-4.6	0.8
Cc1ccc(CN2CCN(Cc3ccc(-n4cccn4)cc3C)CC2CCO)cc1 (stereo unspecified)	-8.5	3.1	-1.3	-0.2	-1.0	0.3
O=C(CSc1cccc2cccnc12)N1CCCC1	59.6*	23.9	57.4	0.3	-1.9	6.8
O=C(NN1C(=O)c2cc(Br)ccc2NC1c1cc(Br)cc(Br)c1O)c1ccncc1 (stereo unspecified)	-4.3	56.1*	1.2	0.3	4.9	0.5
Cc1ccc(-c2csc3nc(-c4ccncc4)[nH]c(=O)c23)cc1	-5.6	-2.8	1.6	1.0	-2.4	0.5
O=C(NCCc1ccccc1)c1cccc(Br)c1	64.8*	0.0	37.3	1.3	2.5	5.9
CCCCCCCNC(=O)c1cc(-c2ccncc2)nc2ccccc12	68.2*	10.6	43.4	-0.4	0.6	1.7
O=C(O)C(Cc1ccccc1)N1C(=O)C2C3CCC(C3)C2C1=O (stereo unspecified)	x	x	x	0.7	x	0.2
CCN(CC)S(=O)(=O)c1cccc(C(=O)N/N=C/c2ccccc2OCC(=O)O)c1	12.0	1.1	3.3	0.0	-1.6	0.6
COc1cc(CN2CCN(c3cccc(C)c3C)CC2)cc(OC)c1O	-73.7	3.3	-64.6*	-1.2	-0.5	-2.7
O=C(CSc1nc2ncc(Cl)cc2[nH]1)c1c[nH]c2ccccc12	12.1	60.2*	2.0	2.2	-1.6	4.9
Cc1ccccc1NC(=O)c1ccc2c(c1)N(C)CCS2	37.9	15.2	19.2	2.3	-4.7	0.9
COc1ccc(C)cc1N=Nc1ccc(O)c2ncccc12	-30.4	x	-19.4	0.3	-2.3	-4.0
Nc1nc(CCl)nc(Nc2cccc3ccccc23)n1	-78.9	14.0	-77.3*	x	0.6	-8.6
Cc1ccc2nc(SC(C)C(=O)N3CCCC3)[nH]c2c1 (stereo unspecified)	-9.6	73.1*	-1.8	1.1	-4.1	0.3
Cc1ccc(N/C=C(/C#N)c2ccsc2)cc1	53.2*	46.4	26.3	0.7	-4.2	1.0
CN(C(=O)c1cccc(NC(=O)Cc2ccc(NC(=O)C3CCN(C(=O)C4CC4)CC3)cc2)c1)C1CCCCC1	x	x	x	-1.3	x	-1.0
Cc1cc(C)c2c(CN3CCC(C)CC3)cc(=O)oc2c1C	29.5	10.7	11.6	4.8*	-0.7	-0.1
O=C(Cc1ccc(Cl)cc1)Nc1ccccc1C(=O)Nc1ccc(C(=O)O)cc1	-5.8	-0.1	-7.2	2.4	-0.2	1.4
Cc1ccc(C(=O)N2[C@@H]3CN(C)C(=O)[C@@]2(C)[C@H]2C(=O)N(C)C(=O)[C@@H]32)cc1	x	x	x	1.8	x	0.8
CCCCOc1ccc(N(CC(=O)NCCOC)C(=O)CCC(=O)Nc2ccccn2)cc1	-7.5	10.7	-6.7	-0.6	3.8	1.7
O=S(=O)(CCc1nc2ccccc2[nH]1)c1ccc(Cl)cc1	-91.3	-0.4	-88.6*	0.5	4.0	-0.1
O=C(Nc1ccccc1)c1ncoc1-c1ccc(Cl)cc1	x	56.9*	x	2.1	3.0	5.2

Source: PubChem BioAssay
